Results taken from PubChem BioAssay (NCATS).
Values joined by “and” are separate entries in the source; they are usually repeats but may differ in a detail not shown here. Equal values may be shown once. Records with an inconclusive call do not appear. A call without a number means that no potency is given here. Unmarked numbers belong to inactive results. Active and inactive are the calls of the source. Unless noted, calls come from the whole dose curve; as a rule, active = well fitted curve in the direction sought with a large enough effect; inconclusive = small, poorly fitted or top-dose-only effect, or another doubt; inactive = no such curve, though single readings can be large; an effect the other way counts as inactive or inconclusive.

What was measured:
[1] = target: Cellular tumor antigen p53 (Homo sapiens) (UniProt P04637); assay: Primary qHTS for small molecule compounds that upregulate eGFP-tagged delta133p53alpha (in N-terminal) cells. (AID 2060322); details: NCI-H358 eGFP-delta133p53alpha fluorescence, 24 h; activation: stronger effect = higher value; note: nearly all actives have a fitted effect of over 75% in size; note: potency is the fitted concentration of half-maximal effect; for activation: series mostly up to about 56 µM
Chain of Cellular tumor antigen p53 (Homo sapiens) (P04637 whole entry, looked up): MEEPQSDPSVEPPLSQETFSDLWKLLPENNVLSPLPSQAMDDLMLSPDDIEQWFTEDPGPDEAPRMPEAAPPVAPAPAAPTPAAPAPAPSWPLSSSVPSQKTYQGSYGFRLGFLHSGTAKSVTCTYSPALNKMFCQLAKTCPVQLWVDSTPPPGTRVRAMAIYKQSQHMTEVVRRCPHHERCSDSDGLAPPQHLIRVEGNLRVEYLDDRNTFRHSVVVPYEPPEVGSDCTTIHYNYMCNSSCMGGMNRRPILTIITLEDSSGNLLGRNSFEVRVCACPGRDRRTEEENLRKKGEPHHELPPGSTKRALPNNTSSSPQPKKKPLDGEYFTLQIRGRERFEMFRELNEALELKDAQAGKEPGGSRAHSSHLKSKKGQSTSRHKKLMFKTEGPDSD
Outline: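 NCI-H358 cells pre-induced 24 h with 10 ng/ml doxycycline to express N-terminal eGFP-delta133p53alpha, then dosed 24 h at 37C without doxycycline; fixed, Hoechst-stained, GFP intensity by laser scanning cytometry, normalized to DMSO (0%) and 57.5 uM 5-azacytidine (100%).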

[2] = target: Aldehyde dehydrogenase, mitochondrial (Homo sapiens) (UniProt P05091); assay: qHTS for Inhibitors of the Aldehyde Dehydrogenase Family (ALDH2) Confirmatory screens (AID 2061303; active = well fitted inhibition curve with a large enough effect; title and protocol of this record describe different tests; note: nearly all actives have a fitted effect of over 45% in size; note: potency is the fitted concentration of half-maximal effect)
[3] = qHTS for Inhibitors of the Aldehyde Dehydrogenase Family (ALDH1A2, ALDH1A3, ALDH2, ALDH3A1) (AID 2061307); note: nearly all actives have a fitted effect of over 50% in size; for potency: test system not described further here; potency is the fitted concentration of half-maximal effect
[4] = target: Aldehyde dehydrogenase, mitochondrial (Homo sapiens) (UniProt P05091); assay: qHTS for Inhibitors of the Aldehyde Dehydrogenase Family (ALDH2) Primary screen (AID 2061308); note: nearly all actives have a fitted effect of over 55% in size; note: potency is the fitted concentration of half-maximal effect
[5] = target: Retinaldehyde dehydrogenase 3 (Homo sapiens) (UniProt P47895); assay: qHTS for Inhibitors of the Aldehyde Dehydrogenase Family (ALDH1A3) Confirmatory screens (AID 2061311); note: nearly all actives have a fitted effect of over 60% in size; note: potency is the fitted concentration of half-maximal effect
[6] = target: Retinal dehydrogenase 2 (Homo sapiens) (UniProt O94788); assay: qHTS for Inhibitors of the Aldehyde Dehydrogenase Family (ALDH1A2) Confirmation screens (AID 2061314); note: nearly all actives have a fitted effect of over 65% in size; note: potency is the fitted concentration of half-maximal effect
[7] = target: Retinaldehyde dehydrogenase 3 (Homo sapiens) (UniProt P47895); assay: qHTS for Inhibitors of the Aldehyde Dehydrogenase Family (ALDH1A3) Primary screen (AID 2061315)
[8] = target: Aldehyde dehydrogenase 1A1 (Homo sapiens) (UniProt P00352); assay: qHTS for Inhibitors of the Aldehyde Dehydrogenase Family (ALDH1A1) Confirmatory screens (AID 2061316); note: nearly all actives have a fitted effect of over 65% in size; note: potency is the fitted concentration of half-maximal effect
[9] = target: Retinaldehyde dehydrogenase 3 (Homo sapiens) (UniProt P47895); assay: qHTS for Inhibitors of the Aldehyde Dehydrogenase Family (ALDH1A3) Validation screen (AID 2061312); note: nearly all actives have a fitted effect of over 45% in size; note: potency is the fitted concentration of half-maximal effect
[10] = BET inhibitor-based combinations targeting novel dependencies in MECOM-rearranged (r) AML: OCI-AML3 cell line (AID 2202232); details: Potency: OCI-AML3 viability; note: nearly all actives have a fitted effect of over 35% in size; note: potency is the fitted concentration of half-maximal effect
Outline: (§1)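 A 48 hr incubation preceded viability reading by CellTiter-Glo, with 15 min room-temperature development. Dose series had 11 points; normalization used DMSO and empty wells; AUC was computed and mean-centered per line as Z-AUC.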

[11] = BET inhibitor-based combinations targeting novel dependencies in MECOM-rearranged (r) AML: UCSD-AML1 cell line (AID 2202235); note: series mostly up to about 46 µM; nearly all actives have a fitted effect of over 40% in size
Outline: (§2)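 Each compound is tested in an 11-point concentration series against 500 seeded cells/well for 48 hr. The luminescent viability signal is normalized to DMSO and blank wells, then reduced to AUC and a cell-line-centred Z-AUC.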

[12] = BET inhibitor-based combinations targeting novel dependencies in MECOM-rearranged (r) AML: SET-2 cell line (AID 2202231); details: SET-2 AML cells viability, CellTiter-Glo luminescence, 48 h; viability: stronger effect = lower value, concentration not given here; note: potency is the fitted concentration of half-maximal effect; nearly all actives have a fitted effect of over 35% in size
Outline: as §1

[13] = BET inhibitor-based combinations targeting novel dependencies in MECOM-rearranged (r) AML: MV-4-11 cell line (AID 2202233); note: potency is the fitted concentration of half-maximal effect; nearly all actives have a fitted effect of over 45% in size
Outline: as §2

[14] = BET inhibitor-based combinations targeting novel dependencies in MECOM-rearranged (r) AML: HNT-34 cell line (AID 2202234); note: potency is the fitted concentration of half-maximal effect; nearly all actives have a fitted effect of over 35% in size
Outline: as §2

[15] = BET inhibitor-based combinations targeting novel dependencies in MECOM-rearranged (r) AML: AML-194 cell line (AID 2202237; note: potency is the fitted concentration of half-maximal effect; nearly all actives have a fitted effect of over 40% in size)
Outline: as §1

## COc1cccc(OC)c1C(=O)N[C@@H]1C(=O)N2[C@@H]1SC(C)(C)[C@@H]2C(=O)O
[1]
  activation: -33.3% and -3%
[2]
  Potency: inactive
[3]
  Potency: inactive
[4]
  Potency: inactive
[5]
  Potency: inactive
[6]
  Potency: inactive
[7]
  Potency: inactive
[8]
  Potency: inactive

## C=C1CC[C@@H]2[C@](C)(CO)[C@H](O)CC[C@@]2(C)[C@@H]1CC(=O)C1=CCOC1=O
[1]
  activation: 9.16%
[2]
  Potency: inactive
[3]
  Potency: inactive
[4]
  Potency: inactive
[5]
  Potency: inactive
[6]
  Potency: inactive
[8]
  Potency: inactive

## Cc1cn(C[C@H](N)C(=O)O)c(=O)n(Cc2ccsc2C(=O)O)c1=O
[1]
  activation: 15.3%
[2]
  Potency: inactive
[3]
  Potency: inactive
[4]
  Potency: inactive
[5]
  Potency: inactive
[9]
  Potency: 12.6 µM (active)
[7]
  Potency: inactive
[8]
  Potency: inactive

## O=C(c1cccc(Cl)c1F)N1CCN(Cc2cccc(Nc3nccs3)n2)CC1
[1]
  activation: 23.9%
[2]
  Potency: inactive
[3]
  Potency: inactive
[4]
  Potency: inactive
[5]
  Potency: 35.5 µM (active)
[7]
  Potency: inactive

## CC(C)(CC(=O)N1CCCC1)NCC(=O)N1C[C@@H](F)C[C@H]1C#N
[1]
  activation: 0.333%
[2]
  Potency: inactive
[3]
  Potency: inactive
[4]
  Potency: inactive
[5]
  Potency: inactive
[6]
  Potency: inactive
[7]
  Potency: inactive
[8]
  Potency: inactive

## O=c1cc(CN2CCOCC2)occ1OCCCCCSc1ccnc2cc(C(F)(F)F)ccc12
[1]
  activation: -4.65% and 8.33%
[2]
  Potency: inactive
[3]
  Potency: 22.5 µM (active)
[4]
  Potency: inactive
[5]
  Potency: inactive
[6]
  Potency: inactive
[7]
  Potency: inactive
[10]
  Potency: inactive
[11]
  Potency: inactive

## O=C(CCl)Nc1cccc(NC2=NS(=O)(=O)c3ccccc32)c1
[1]
  Potency: 26.9 µM (active)
[2]
  Potency: inactive
[3]
  Potency: inactive
[4]
  Potency: inactive
[5]
  Potency: inactive
[6]
  Potency: 1.01 µM (active)
[7]
  Potency: inactive
[8]
  Potency: 12.7 µM (active)
[12]
  Potency: 26.3 µM (active)
[10]
  Potency: 10.5 µM (active)
[13]
  Potency: 16.6 µM (active)
[14]
  Potency: 5.25 µM (active)
[15]
  Potency: 13.2 µM (active)

## O=C(NCCN1CCN(c2cccc3ccc(O)cc23)CC1)c1ccc(F)cc1
[1]
  activation: -8.04%
[2]
  Potency: inactive
[3]
  Potency: 15.8 µM (active)
[4]
  Potency: inactive
[5]
  Potency: 5.04 µM (active)
[6]
  Potency: inactive
[8]
  Potency: 10.1 µM (active)

## COc1ccc(NC(=O)N2CCc3c2ccc2ccccc32)cc1N1CCN(C)CC1
[1]
  activation: 8.59%
[2]
  Potency: inactive
[3]
  Potency: inactive
[4]
  Potency: inactive
[5]
  Potency: inactive
[6]
  Potency: inactive
[8]
  Potency: inactive

## Cc1ccc(S(=O)(=O)c2ccc([N+](=O)[O-])o2)cc1
[1]
  Potency: 8.49 µM (active)
[2]
  Potency: 1.59 µM (active)
[3]
  Potency: 0.708 µM (active)
[4]
  Potency: 0.562 µM (active)
[5]
  Potency: 11.2 µM (active)
[9]
  Potency: 1.41 µM (active)
[6]
  Potency: 3.98 µM (active)
[8]
  Potency: 0.504 µM (active)

## COc1ccc(CC2NCCc3c2[nH]c2ccc(C)cc32)cc1OC (stereo not drawn)
[1]
  activation: 5.25%
[2]
  Potency: inactive
[3]
  Potency: inactive
[4]
  Potency: inactive
[5]
  Potency: inactive
[6]
  Potency: inactive
[7]
  Potency: inactive
[8]
  Potency: inactive

## N#Cc1ccc(O[C@@H]2c3ccccc3C[C@H]2N2CCC[C@@H](N)C2)c(Cl)c1
[1]
  Potency: 30.1 µM (active)
[2]
  Potency: inactive
[3]
  Potency: inactive
[4]
  Potency: inactive
[5]
  Potency: inactive
[6]
  Potency: inactive
[7]
  Potency: inactive

## CCC(=O)c1cc(-c2ccc(Cl)cc2)n(-c2ccc(S(N)(=O)=O)cc2)c1C
[1]
  activation: 0.955%
[2]
  Potency: inactive
[3]
  Potency: inactive
[4]
  Potency: inactive
[5]
  Potency: inactive
[9]
  Potency: inactive
[7]
  Potency: inactive
[8]
  Potency: inactive

## NC(=O)c1cccc(-c2cc(OC(=O)NC3CCCCC3)ccc2O)c1
[1]
  activation: 7%
[2]
  Potency: inactive
[3]
  Potency: 10.1 µM (active)
[4]
  Potency: inactive
[5]
  Potency: inactive
[7]
  Potency: inactive

## O=C(O)c1ccc(N2C(=O)/C(=C/c3ccc(-c4ccc([N+](=O)[O-])cc4)o3)C=C2c2ccccc2)cc1
[1]
  activation: 24.3%
[2]
  Potency: 1.59 µM (active)
[3]
  Potency: 11.3 µM (active)
[4]
  Potency: 3.98 µM (active)
[5]
  Potency: 20.1 µM (active)
[6]
  Potency: 5.65 µM (active)
[8]
  Potency: 3.18 µM (active)

## N[C@H]1Cc2ccccc2N(O)C1=O
[1]
  activation: 13.7%
[2]
  Potency: inactive
[3]
  Potency: inactive
[4]
  Potency: inactive
[5]
  Potency: inactive
[6]
  Potency: inactive
[7]
  Potency: inactive
[8]
  Potency: inactive

## CCOC(=O)[C@H](CCc1ccccc1)N[C@@H](C)C(=O)N1C(=O)N(C)C[C@H]1C(=O)O
[1]
  activation: 12.6% and 0.333%
[2]
  Potency: inactive
[3]
  Potency: inactive
[4]
  Potency: inactive
[5]
  Potency: inactive
[6]
  Potency: inactive
[7]
  Potency: inactive
[8]
  Potency: inactive

## CCNC(=O)OC1CCN(c2nncc3cc(OC)c(OC)cc23)CC1
[1]
  activation: -7.67%
[2]
  Potency: inactive
[3]
  Potency: inactive
[4]
  Potency: inactive
[5]
  Potency: inactive
[6]
  Potency: inactive
[7]
  Potency: inactive
[8]
  Potency: inactive

## CC/C=C\[C@H](O)[C@H](O)C1=C(C)C(=O)[C@]2(O1)C(=O)N[C@@](O)(C(=O)c1ccccc1)[C@@H]2O
[1]
  activation: -14.5%
[2]
  Potency: inactive
[3]
  Potency: inactive
[4]
  Potency: inactive
[5]
  Potency: inactive
[6]
  Potency: inactive
[7]
  Potency: inactive
